Screening results (PubChem)
Rows were chosen to be rich in hits. Some 5.5% of all compounds tested hit in one or more screens of this group.
CBFb RUNX1 block: qHTS Assay for Compounds Blocking the Interaction Between CBF-beta and RUNX1 for the Treatment of Acute Myeloid Leukemia; Runt-related transcription factor 1 (Homo sapiens) + Core-binding factor subunit beta …; 230,000 tested, under 10 active; AlphaScreen CBFb-His/RUNX1-biotin binding, biochemical; Potency, µM (highest dose often 59.8 µM), for the others: top-dose activity, negative = inhibition, actives largely listed as inhibitors; AID 1477, 2009; further: % of control where 0% means no effect
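CBFb-His/RUNX1-biotin, 30 nM each, preincubated 20 min RT; compound 15 min RT; Ni + streptavidin beads 50 ng each, 90 min RT; AlphaScreen read.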
CtBP-E1A blk: qHTS Assay for Inhibitors of the CtBP/E1A Interaction; 340,000 tested, 0.49% active; CtBP / adenovirus E1A interaction (AlphaScreen); AlphaScreen GST-E1A/His-CtBP binding, 1536-well; stronger effect = lower value; activity change, % (no concentration beside the values); in the data active means activity change below about -65%; inconclusive means mostly about -30% to -63%; further: on the % scale 0 is the no-effect control and ±100 the full control effect
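Protein mix (5X: 125 nM each GST-E1A, His-CtBP) was incubated with pinned compound 2 h at 37 deg C in dark, in 50 mM Tris pH 8.0 buffer with 300 mM NaCl. Glutathione donor and nickel acceptor beads followed; AlphaScreen signal read after 1 h.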
RORg inh: qHTS for inhibitors of ROR gamma transcriptional activity; 310,000 tested, 5.4% active; Drosophila S2 Gal4-RORgamma UAS-luciferase reporter, 20 h; AID 2551, 2010; Potency, µM (top dose mostly 53.6 µM), inactives show at the top dose activity change, negative = inhibition, hits mostly inhibitors; further: potency means the concentration at half of the fitted maximal effect; on the % scale 0 is the no-effect control and ±100 the full control effect; nearly all actives have a fitted effect of over 60% in size
Target sequence (P51450 whole entry, looked up, the tested form may be a part): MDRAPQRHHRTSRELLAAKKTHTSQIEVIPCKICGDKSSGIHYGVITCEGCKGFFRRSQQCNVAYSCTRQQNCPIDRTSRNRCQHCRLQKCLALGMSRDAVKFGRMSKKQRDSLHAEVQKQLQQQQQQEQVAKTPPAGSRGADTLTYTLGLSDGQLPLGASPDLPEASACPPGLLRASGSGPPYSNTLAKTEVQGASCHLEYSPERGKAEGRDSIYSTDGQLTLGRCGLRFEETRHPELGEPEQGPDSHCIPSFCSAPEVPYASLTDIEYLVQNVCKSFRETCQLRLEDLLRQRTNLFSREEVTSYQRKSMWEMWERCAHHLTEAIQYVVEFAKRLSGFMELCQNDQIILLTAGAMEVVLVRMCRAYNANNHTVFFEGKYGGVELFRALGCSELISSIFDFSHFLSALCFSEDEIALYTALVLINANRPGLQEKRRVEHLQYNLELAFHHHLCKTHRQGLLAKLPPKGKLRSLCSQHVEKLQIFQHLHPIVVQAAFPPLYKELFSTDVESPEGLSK
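Read-out: Photinus luciferase luminescence; inhibitors lower reporter signal. Insect Schneider cells with Gal4-ROR gamma fusion under metallothionein promoter, UAS reporter; 700 uM final copper sulfate induction, 20 hr, ambient temperature.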
VP16 counter: VP16 counterscreen qHTS for inhibitors of ROR gamma transcriptional activity | Drosophila S2 Gal4-VP16 UAS-luciferase, luminescence, 20 h | Potency, µM (doses to about 53.6 µM), for inactives: top-dose activity, negative = inhibition, usual class: inhibitors | 310,000 tested, 3.5% active;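 further: Gal4-VP16 expression switched on by copper sulfate through the metallothionein promoter; potency means the concentration at half of the fitted maximal effect; on the % scale 0 is the no-effect control and ±100 the full control effect; nearly all actives have a fitted effect of over 50% in size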
MBNL1-CUG inh: qHTS Assay for Inhibitors of MBNL1-poly(CUG) RNA binding. Muscleblind-like protein 1 (Homo sapiens), Q9NR56. TR-FRET MBNL1-His/biotin-(CUG)12 binding, 665/545 ratio. Potency, µM (series often up to 57.5 µM), inactives show at the highest dose activity change, negative = inhibition, most hits filed as inhibitors. 280,000 tested, 0.036% active. AID 2675, 2010; active means well fitted inhibition curve with a large enough effect in the signal ratio, with a control signal flat, not every such curve was filed as active; inconclusive means small, poorly fitted or top-dose-only effect, or effect the other way, or a change in a side signal; inactive means no such curve, though single readings can be large or run the other way; the % refers to the signal ratio; further: potency means the concentration at half of the fitted maximal effect; on the % scale 0 is the no-effect control and ±100 the full control effect
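Inhibition of protein-RNA binding appears as loss of TR-FRET between terbium anti-His antibody on MBNL1-His and streptavidin-XL665 on biotin-(CUG)12. Activity is normalized to buffer-only and uninhibited-complex controls.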
Six1-Eya2 blk: qHTS Assay for Inhibitors of the Six1/Eya2 Interaction. Homeobox protein SIX1 (Homo sapiens) + Protein phosphatase EYA2 (Homo sapiens), …. AlphaScreen GST-Six1/His-Eya2 binding, biochemical; stronger effect = lower value. activity change, % (concentration not given with the values). 360,000 tested, 0.56% active. AID 651725, 2012; in the data active means activity change below about -65%; inconclusive means mostly about -30% to -63%; further: on the % scale 0 is the no-effect control and ±100 the full control effect
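AlphaScreen with GST-Six1 and His-Eya2 (5X mix: 250 nM and 500 nM), glutathione donor and nickel acceptor beads; buffer 50 mM Tris pH 8.0, 300 mM NaCl, 1 mM TCEP; 1 h at 37 C in the dark.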
Numbers without * were called inactive; [ ] = dose if it differs, or a comment. Unless noted, the call rests on the fitted dose curve; in most records, active means well fitted curve in the direction sought with a large enough effect; inconclusive means small, poorly fitted or top-dose-only effect, or another doubt; inactive means no such curve, though single readings can be large; an effect the other way counts as inactive or inconclusive.

COC(=O)c1cc(NC(=S)NC(=O)c2ccccc2)ccc1N1CCOCC1 was read as CtBP-E1A blk -6.4, RORg inh 17.8µM*, VP16 counter inconclusive, MBNL1-CUG inh -7.7% and Six1-Eya2 blk -7.8.
Cc1nnsc1C(=O)N/N=C/c1ccc2ccccc2c1O was read as CBFb RUNX1 block inconclusive, CtBP-E1A blk -71.3*, RORg inh 4.47µM*, VP16 counter 2.82µM*, MBNL1-CUG inh 21.2% and Six1-Eya2 blk -87.2*.
`COc1ccc(-c2c(Sc3ccccc3)c3cc(-c4ccc(OC)c(F)c4)ccc3n2C)cc1` gave CtBP-E1A blk 2.7 and Six1-Eya2 blk 4.5.
Screening CN1CCN(C(=O)c2ccc(-c3cccs3)s2)CC1 returned CBFb RUNX1 block 2.2%, CtBP-E1A blk 5.8, RORg inh inconclusive, VP16 counter inconclusive and Six1-Eya2 blk 5.0.
`CCOc1cc(C(=O)NC(=S)Nc2cccnc2)cc(OCC)c1OCC` gave CBFb RUNX1 block 8.4%, CtBP-E1A blk -11.2, RORg inh 12.6µM*, VP16 counter inconclusive, MBNL1-CUG inh -6.5% and Six1-Eya2 blk -6.7.
`CCc1ccc(CN(C)Cc2nc(COc3ccccc3)no2)nc1` gave CBFb RUNX1 block -0.9%, CtBP-E1A blk 3.2, RORg inh 12.6µM*, VP16 counter 6.1%, MBNL1-CUG inh -2.6% and Six1-Eya2 blk -4.0.
Screening COC(=O)[C@]1(Cc2ccccc2)N[C@H](CN(C)C(=O)c2ccccc2)[C@@H]2C(=O)N(Cc3ccccc3)C(=O)[C@@H]21 returned CtBP-E1A blk -2.4 and Six1-Eya2 blk -2.5.
For S=C(NCc1ccc2c(c1)OCO2)NCc1ccc2c(c1)OCO2 the results were CBFb RUNX1 block -3.7%, CtBP-E1A blk 5.2, RORg inh 15.8µM*, VP16 counter inconclusive and Six1-Eya2 blk -20.9.
O=c1c2ccc(Cl)cc2nc(-c2ccc([N+](=O)[O-])cc2)n1O was read as CBFb RUNX1 block 17.6%, CtBP-E1A blk 3.2, RORg inh 8.91µM*, VP16 counter 17.8µM* and Six1-Eya2 blk 1.1.
For COCc1cccc(-c2csc(C(C)(NC(C)=O)c3ccc(OC)cc3)n2)c1 (stereo unspecified) the results were CtBP-E1A blk 3.7 and Six1-Eya2 blk -0.6.
`COc1cc(/C=N/NC(=O)c2cc(C3CC3)[nH]n2)cc(OC)c1OC` gave CtBP-E1A blk -18.7, RORg inh -13.8%, VP16 counter -7.0%, MBNL1-CUG inh inconclusive and Six1-Eya2 blk -4.2.
`CCC(C)NS(=O)(=O)c1ccc(NS(=O)(=O)c2ccc(F)cc2)cc1` (stereo unspecified) gave CBFb RUNX1 block -3.8%, CtBP-E1A blk -3.7, RORg inh -32.6%, VP16 counter 15.3%, MBNL1-CUG inh -1.4% and Six1-Eya2 blk 1.9.
Screening O=C(c1ccc(F)cc1)N1CCN(S(=O)(=O)c2ccc3c(c2)OCCO3)CC1 returned CtBP-E1A blk -18.9 and Six1-Eya2 blk 5.7.
Screening C/C(=N/NC(=O)C(=O)N/N=C(/C)c1ccccc1)c1ccccc1 returned CBFb RUNX1 block 4.0%, RORg inh 8.7%, VP16 counter -6.4% and MBNL1-CUG inh -2.5%.
For c1ccc(-n2ncc3c(NCc4cccnc4)ncnc32)cc1 the results were CBFb RUNX1 block -2.0%, CtBP-E1A blk -0.8, VP16 counter 1.41µM*, MBNL1-CUG inh -13.3% and Six1-Eya2 blk -13.7.
Screening CCCCN(C(=O)Cc1coc2cc(C)c(C)cc12)c1c(N)n(Cc2ccccc2)c(=O)[nH]c1=O returned CtBP-E1A blk -0.6 and Six1-Eya2 blk -2.3.
`C/C(=N\NC(=O)c1ccncc1)c1ccc(N2CCOCC2)cc1` gave CtBP-E1A blk 0.0 and Six1-Eya2 blk -2.3.
`O=C(OCn1ncc(Br)c(Br)c1=O)c1ccccc1Cl` gave CBFb RUNX1 block -2.2%, CtBP-E1A blk 7.5, RORg inh 6.31µM*, VP16 counter 5.62µM*, MBNL1-CUG inh inconclusive and Six1-Eya2 blk -10.9.
Screening O=[N+]([O-])c1c(Nc2ccc(O)cc2)cc(Cl)c2nonc12 returned RORg inh 5.62µM*, VP16 counter 4.47µM*, MBNL1-CUG inh inconclusive and Six1-Eya2 blk -26.4.
COC(=O)c1ccccc1NC(=O)c1nc(S(=O)(=O)Cc2ccccc2)ncc1Cl was read as RORg inh inconclusive, VP16 counter 3.16µM*, MBNL1-CUG inh -4.0% and Six1-Eya2 blk -25.4.
Screening Cc1ccc(NC(=S)Nc2ccc(Br)cc2)cc1 returned CBFb RUNX1 block -3.7%, CtBP-E1A blk -5.2, RORg inh 7.94µM*, VP16 counter inconclusive, MBNL1-CUG inh -1.6% and Six1-Eya2 blk 10.0.
For O=C(N/N=C\c1ccccn1)C1c2ccccc2Oc2ccccc21 the results were CBFb RUNX1 block -6.1%, CtBP-E1A blk -13.7, RORg inh 7.94µM*, VP16 counter inconclusive, MBNL1-CUG inh -6.8% and Six1-Eya2 blk 0.4.
`Cc1c(C(=O)NN)sc(=S)n1C` gave CBFb RUNX1 block 2.7%, CtBP-E1A blk -12.6, RORg inh 10.7%, VP16 counter -13.6%, MBNL1-CUG inh 26.4% and Six1-Eya2 blk 2.1.
For CN(CCCn1cnc2c(OCc3ccccc3)ncnc21)Cc1ccco1 the results were CtBP-E1A blk 6.1 and Six1-Eya2 blk -4.4.
Screening CC(C)NC(=O)c1cc(C2CCCCN2S(=O)(=O)c2ccc(F)cc2F)on1 (stereo unspecified) returned CtBP-E1A blk 8.0 and Six1-Eya2 blk 5.9.
For O=S(=O)(c1ccc2c(c1)OCCO2)N1CCN(c2ncnc3sccc23)CC1 the results were CBFb RUNX1 block -7.4%, CtBP-E1A blk -1.0, RORg inh inconclusive, VP16 counter 11.2µM*, MBNL1-CUG inh -3.1% and Six1-Eya2 blk -17.8.
`COc1ccccc1NC(=O)CN(Cc1ccco1)C(=O)c1ccc(N2CCCC2=O)cc1` gave CtBP-E1A blk 2.9 and Six1-Eya2 blk -5.0.
`O=C(N/N=C/C(Cl)=C/c1ccccc1)c1ccccn1` gave CBFb RUNX1 block -1.7%, CtBP-E1A blk 5.2, RORg inh inconclusive, VP16 counter inconclusive, MBNL1-CUG inh inconclusive and Six1-Eya2 blk inconclusive.
